# Source: ChEMBL document CHEMBL3433997, “St. Jude Leishmania screening dataset” (2016)
# Experiments:
# Assay type in all cases: functional
# [1] = biological target: Solute carrier family 2, facilitated glucose transporter member 1 (Homo sapiens) (UniProt P11166); test: ST_JUDE_LEISH: Cytotoxicity at 2uM final concentration against transgenic Leishmania Mexicana promastigotes LmGLUT1 that are glucose transport deficient and complemented with the human glucose transporter GLUT1. Activity is measured by DNA content using SYBR green in vitro
# Sequence of Solute carrier family 2, facilitated glucose transporter member 1 (Homo sapiens) (P11166 whole entry): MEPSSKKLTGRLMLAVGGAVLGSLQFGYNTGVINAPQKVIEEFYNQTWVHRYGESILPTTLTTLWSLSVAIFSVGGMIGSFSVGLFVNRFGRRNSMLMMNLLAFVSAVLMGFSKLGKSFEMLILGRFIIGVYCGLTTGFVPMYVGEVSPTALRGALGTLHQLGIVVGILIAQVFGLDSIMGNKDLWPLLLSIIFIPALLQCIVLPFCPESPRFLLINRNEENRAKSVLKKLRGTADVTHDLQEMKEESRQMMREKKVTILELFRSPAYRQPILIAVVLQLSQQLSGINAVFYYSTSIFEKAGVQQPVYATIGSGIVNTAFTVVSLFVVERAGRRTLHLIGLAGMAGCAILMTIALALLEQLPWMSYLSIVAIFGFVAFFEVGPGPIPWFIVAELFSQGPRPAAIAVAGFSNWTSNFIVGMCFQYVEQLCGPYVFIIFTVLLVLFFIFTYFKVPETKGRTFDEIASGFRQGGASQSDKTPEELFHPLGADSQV
# [2] = biological target: Hexose transporter 1 (Plasmodium falciparum) (UniProt O97467); test: ST_JUDE_LEISH: Cytotoxicity at 2uM final concentration against transgenic Leishmania Mexicana promastigotes LmPfHT that are glucose transport deficient and complemented with the Plasmodium falciparum hexose transporter. Activity is measured by DNA content using SYBR green in vitro
# [3] = biological target: Glucose transporter (Leishmania mexicana) (UniProt O61059); test: ST_JUDE_LEISH: Cytotoxicity at 2uM final concentration against transgenic Leishmania Mexicana promastigotes LmGT2 that are glucose transport deficient and complemented with the L. Mexicana glucose transporter 2. Activity is measured by DNA content using SYBR green in vitro
Compound,inhibition [1] [%],inhibition [2] [%],inhibition [3] [%]
O=C(Cn1cnc2c(nnn2Cc2ccccc2F)c1=O)Nc1ccc2c(c1)OCCO2,1.31,0.66,-0.43
C[C@H](Cc1ccc(S(=O)(=O)c2ccc(C[C@@H](C)NC[C@H](O)c3cccc(Cl)c3)cc2)cc1)NC[C@H](O)c1cccc(Cl)c1,2.7,4,2.18
CC(C)(C)CC(=O)Nc1ccc(Nc2cc(-c3ccncc3)cc3ncc(C(N)=O)cc23)cc1,-0.38,1.53,1.26
CC(C)CCN1CCCN(Cc2ccc(C(=O)Nc3ccc(F)c(F)c3)cc2)CC1,4.12,4.65,4.14
CCCCC(=O)Nc1nc2ccc([N+](=O)[O-])cc2s1,1.98,2.81,-0.58
CCNc1cc(C(=O)N[C@@H](Cc2ccccc2)[C@H](O)CNCCC(C)c2ccccc2)cc(N2CCCC2=O)c1 (stereo not given in full),4.77,5.96,1.33
Cc1cc(C(=O)CN2C(=O)NC3(CCOc4ccccc43)C2=O)c(C)n1Cc1ccc(F)cc1 (stereo not given),3.91,2.31,1.1
Oc1cc(NC[C@H]2CCC[C@@H]2NCc2cc(Br)cc(Br)c2)nc2ccccc12,2.99,4.07,3.27
CCCC1(NC[C@@H](O)[C@H](Cc2ccccc2)NC(=O)c2cc(NCC)cc(N3CCCCS3(=O)=O)c2)CC1,1.58,1.33,-0.73
N#CC1(CCCNCCc2ccc(O)cc2)CCCc2c(O)cccc21 (stereo not given),14.1,12,11.7
CCC1=C(CC2NCCc3cc(OC)c(OC)cc32)CC2c3cc(OC)c(OC)cc3CCN2C1 (stereo not given),87.8,92.4,89.6
COc1ccc(-c2cnc3[nH]cc(-c4ccc(C(=O)O)cc4)c3c2)cn1,-1.03,5.94,0.18
OCC1CCN(Cc2ccc(-c3cccc(-c4nc5cc(F)ccc5[nH]4)c3)cc2)CC1,-1.93,-1.06,-1.42
CN(C)CCOc1cc(NC(=O)Nc2ccc(-c3ccccc3)cc2Cl)ccc1I,1.19,0.57,-2.09
COc1cccc(-c2cnc(N)c(-c3nc4cc(Cl)c(F)cc4[nH]3)c2)c1,15.6,14.7,8.86
N#Cc1ccc(N2CCN(Cc3ccc(-c4ccc(-c5nc6cc(F)ccc6[nH]5)s4)cc3)CC2)nc1,6.42,5.07,4.78
CCCCCCCCCN1CC[C@@H](CCCc2ccnc3ccc(O)cc23)[C@@H](CC)C1,-2.45,-2.37,-1.91
CCn1c(CN2CCN(Cc3ccccc3)CC2)nc2cc(NC(=O)c3cccs3)ccc21,1.2,1.22,-1.93
CC(C)N(Cc1ccc(-c2ccc(C(F)(F)F)cc2)cc1)C(=O)Cn1c(SCc2cccc(F)c2F)cc(=O)c2cc(CN3CCCCC3)ccc21,2.18,1.78,3.27
Cc1ncc(CN2CCC(C(=O)Nc3ccc(-c4nc5ccccc5o4)cc3)CC2)s1,-2.13,-3.66,-0.97
Cc1cccc(NC(=O)NCc2ccccc2)n1,1.62,1.46,2.38
COc1cc(OC)c(NC(=O)COc2ccc(C)cc2)cc1Cl,1.6,1.59,3.07
CC(C)Cc1cn(-c2nc(-c3nc4ccccc4[nH]3)cs2)c2cc(Cl)ccc12,6.36,6.84,7.38
COc1cc(OC)cc(-c2nn(-c3ccc([N+](=O)[O-])cc3Cl)c(=S)n2CC2CCCO2)c1 (stereo not given),3.14,-3.05,2.53
CCN(C)C(=O)n1ncc2c3c(N)nc(N)nc3ccc21,3.44,4.56,2.18
Cc1cnc(CN(Cc2ccc(-c3ccc(CNCCc4ccc(S(C)(=O)=O)cc4)cn3)cc2)C(=O)c2nn(-c3ccccc3)nc2C)cn1,5.03,3.95,4.81
Oc1c(Cl)cc(-c2ccccc2)cc1CNC1CCCCC1,2.63,1.84,0.52
Cc1cc2nc(-c3ccc(C(=O)NC4CCN(Cc5ccccc5)CC4)cc3)[nH]c2cc1C,14.1,12.9,10.7

Compound,inhibition [1] [%],inhibition [2] [%],inhibition [3] [%]
Cc1ccc(NC(=O)c2ccc(CN3CCCN(Cc4cccc(O)c4)CC3)cc2)cc1F,7.81,6.4,6.83
O=C(Nc1ccc(-c2cccc(CN3CCC(O)CC3)c2)cc1)c1cccc(Cl)c1,24.1,17.8,16.8
FC(F)(F)CNc1nc(Nc2ccc3ncccc3c2)nc2[nH]ccc12,21.8,17.9,8.14
O=C(Nc1cccnc1)c1cc(-c2cc(Cl)ccc2O)n[nH]1,2.55,2.47,3.15
O=C(Nc1ccc(F)cc1)c1cnc(N2CCN(c3ccncc3)CC2)c(Cl)c1,16,10.4,3.86
Cc1cc(N[C@@H](Cc2ccccc2)C(=O)NCCc2ccccc2)nc(NCCOc2ccccc2)n1,5.12,5.84,2.55
Cc1cc(NCCc2cccc(F)c2)nc(NC(=N)Nc2cccc(C(F)(F)F)c2)n1,3.82,2.87,2.41
Cc1cc(NC(=O)c2cccs2)ccc1OC1CCN(Cc2ccc(C#N)cc2)CC1,-0.77,1.49,-0.42
CCc1c(CCNCCCCCCNCCc2ccc(Br)cc2)ccc(OC)c1OC,36.3,10.9,103
Cc1cc(N[C@@H](Cc2ccccc2)C(=O)Nc2ccccc2)nc(NCCc2ccccn2)n1,4.62,4.95,3.53
O=C(CCCCCNC(=O)c1ccc(O)c(-c2ccc(Cl)c(Cl)c2)c1)NCCN1CCCCC1,2.71,2.46,3.45
O=C(N[C@H]1CCCC[C@H]1C(=O)O)c1ccccc1,0.5,1.61,0.81
Cc1cc2nc(-c3ccc(C(=O)NCc4cccc(C(F)(F)F)c4)cc3)[nH]c2cc1C,-0.3,-2.94,-2.9
Cc1cc(N)c2cc(NC(=O)c3cc(C(F)(F)F)cc(C(F)(F)F)c3)ccc2n1,0.38,1.04,0.8
O=C(Nc1cccc(CN2CCN(C(=O)c3cccc(Cl)c3)CC2)c1)c1ccco1,-4.34,0.58,3.82
NC(=O)c1cccc(C(=O)Nc2cccc(-c3ccc(-c4nc5ccccc5[nH]4)s3)c2)c1,1.49,1.48,0.12
OC1CCN(c2cc(-c3ccccn3)nc(-c3ccccn3)n2)CC1,-1.43,2.02,-4.46
Cc1cc(C(=O)Nc2ccc3c(c2)CCN3C2CCN(Cc3ccc(O)cc3)C2)no1 (stereo not given),4.29,5.39,2.38
CC(C)(C)c1cc(NC(=O)c2ccc(Cl)c([N+](=O)[O-])c2)cc(C(C)(C)C)c1,6.54,6.88,6.21
COCc1nc(N)nc(N)c1-c1ccc(Cl)c(Cl)c1,-0.03,0.2,0.08
O=C(Cc1ccc(Nc2nccc(Nc3cccc4[nH]ncc34)n2)cc1)Nc1ccc(C(F)(F)F)cc1,5.9,6.7,4.78
CCCCCN1CCC(NC(=O)c2ccc(C(=O)Nc3ccc(C(C)C)cc3)cc2)C1 (stereo not given),1.74,1.41,1.46
O=C(NCCc1ccc(Cl)c(Cl)c1)c1ccc(CNC(=O)c2ccc(O)c(-c3ccc(Cl)c(Cl)c3)c2)cc1,0.99,1.15,1.06
CCCCCCCN1CC[C@@H](CCCc2ccnc3ccc(OCC4CCCNC4)cc23)[C@@H](CC)C1 (stereo not given in full),4.6,3.17,1.43
CC(=O)Nc1cccc(/C=C/C(=O)N2CCC(N3CCCCC3)CC2)c1,2.23,1.03,5.39
COc1nc(-n2ccc(=N)cc2)nc2ccccc12,12.2,13.4,2.63
COc1ccc(CCCON2C(=N)N=C(N)NC2(C)C)cc1,16.7,23,18
